Inconclusive results are not listed. Where a call stands in place of a potency, no number is given. Active and inactive are the calls of the source. Calls follow the shape of the dose curve; as a rule, active = well fitted curve in the direction sought with a large enough effect; inconclusive = small, poorly fitted or top-dose-only effect, or another doubt; inactive = no such curve, though single readings can be large; an effect the other way counts as inactive or inconclusive.
Test: Quantitative High-Throughput drug screen in 47 multiple myeloma cell lines against the NCATS MIPE library collection: MMM1_PLB cell viability assay (AID 1918976); also: nearly all actives have a fitted effect of over 35% in size
Details: MMM1 myeloma cells viability, CellTiter-Glo, 48 h; series mostly up to 45.8 µM
Procedure, shortened: (§1)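 Cells were exposed to library compounds for 48 hours, after which ATP was measured by CellTiter-Glo. Signal was taken as median relative luminescence units.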
Potency is read from the fitted curve at half-maximal effect.

Structure (SMILES) | Potency
CC(=O)Nc1ccc([C@H](C)C(=O)Nc2ncc(C(C)C)s2)cc1 | 6.62 µM (active)
CC(C(=O)O)c1ccc(-c2ccccc2)c(F)c1 (configuration not stated) | 1.87 µM (active)
O=C(N[C@@H](c1ccccc1)[C@@H]1CCCCN1)c1cccc(C(F)(F)F)c1Cl | 1.32 µM (active)
CC[C@H]1OC(=O)[C@H](C)C(=O)[C@H](C)[C@@H](O[C@H]2O[C@H](C)C[C@H](N(C)C)[C@@H]2O)[C@](C)(OC)C[C@@H](C)C(=O)[C@H](C)[C@H]2N(CCCCn3cnc(-c4cccnc4)c3)C(=O)O[C@]12C | 18.7 µM (active)
CC(C)(C)C(=O)Oc1ccc2c(c1)nc(NC(=O)c1cccc([N+](=O)[O-])c1)n2CCCO | 13.2 µM (active)
O=c1cc(-c2ccccc2)oc2cc(O)c(O)c(O)c12 | 23.5 µM (active)
O=c1c(-c2ccc(O)cc2)coc2cc(O)ccc12 | 5.26 µM (active)
C[C@H](NC(=O)C(=O)Nc1ccccc1C(C)(C)C)C(=O)N[C@@H](CC(=O)O)C(=O)COc1c(F)c(F)cc(F)c1F | inactive
CNC(=O)c1ccccc1Sc1ccc2c(C=Cc3ccccn3)n[nH]c2c1 | 20.9 µM (active)
O=C1C[C@@H](c2ccc(O)cc2)Oc2cc(O)cc(O)c21 | 1.48 µM (active)
CCC(=O)NC[C@H](Cc1ccc(OCCc2nc(-c3ccccc3)oc2C)cc1)NC(C)=CC(=O)c1ccc(C(F)(F)F)cc1 | 20.9 µM (active)
C[C@@H]1CCN(C(=O)CC#N)C[C@H]1N(C)c1ncnc2[nH]ccc12 | inactive
CC(C)n1cnc2c(NCCCCCCNC(=O)OC(C)(C)C)nc(NCCO)nc21 | 18.7 µM (active)
NC(CO)(CO)CCc1ccc(Sc2cccc(OCc3ccccc3)c2)cc1Cl | 23.5 µM (active)
O=C(O)[C@H]1O[C@H](Oc2cc3oc(-c4ccccc4)cc(=O)c3c(O)c2O)[C@H](O)[C@@H](O)[C@H]1O | 20.9 µM (active)

Test: Quantitative High-Throughput drug screen in 47 multiple myeloma cell lines against the NCATS MIPE library collection: MOLP8_DSMZ cell viability assay (AID 1918977); also: nearly all actives have a fitted effect of over 45% in size
Details: MOLP8 myeloma viability, CellTiter-Glo ATP luminescence, 48 h; series mostly up to 45.8 µM
Procedure, shortened: as §1

Structure (SMILES) | Potency
CC(=O)Nc1ccc([C@H](C)C(=O)Nc2ncc(C(C)C)s2)cc1 | 3.32 µM (active)
CC(C(=O)O)c1ccc(-c2ccccc2)c(F)c1 (configuration not stated) | inactive
CN1C[C@H]2c3ccccc3Oc3ccc(Cl)cc3[C@@H]2C1 | inactive
CCn1cc(C(=O)O)c(=O)c2ccc(C)nc21 | inactive
CN1CCN(CCOc2cc(OC3CCOCC3)c3c(Nc4c(Cl)ccc5c4OCO5)ncnc3c2)CC1 | 16.6 µM (active)
O=C1C[C@@H](c2ccc(O)cc2)Oc2cc(O)cc(O)c21 | inactive
CCC(=O)NC[C@H](Cc1ccc(OCCc2nc(-c3ccccc3)oc2C)cc1)NC(C)=CC(=O)c1ccc(C(F)(F)F)cc1 | 23.5 µM (active)
C[C@@H]1CCN(C(=O)CC#N)C[C@H]1N(C)c1ncnc2[nH]ccc12 | inactive
NC1CCC(Nc2nc(Nc3ccc(C(=O)N4CCCCC4)cc3)c3ncn(-c4cccc(F)c4)c3n2)CC1 (configuration not stated) | inactive
CN(C)Cc1ccc(-c2nc3cccc4c3n2CCNC4=O)cc1 | 13.2 µM (active)
O=C(O)c1ccccc1C(=O)Nc1ccc(-c2ccccc2)cc1 | inactive

Test: Quantitative High-Throughput drug screen in 47 multiple myeloma cell lines against the NCATS MIPE library collection: NCIH929_DSMZ cell viability assay (AID 1918978); also: nearly all actives have a fitted effect of over 35% in size
Details: NCI-H929 myeloma viability, CellTiter-Glo ATP, 48 h; series mostly up to 45.8 µM
Procedure, shortened: as §1

Structure (SMILES) | Potency
CC[C@H]1OC(=O)[C@H](C)[C@@H](O[C@H]2C[C@@](C)(OC)[C@@H](O)[C@H](C)O2)[C@H](C)[C@@H](O[C@@H]2O[C@H](C)C[C@H](N(C)C)[C@@H]2O)[C@](C)(O)C[C@@H](C)CN(C)[C@H](C)[C@@H](O)[C@]1(C)O | inactive
CC(=O)Nc1ccc([C@H](C)C(=O)Nc2ncc(C(C)C)s2)cc1 | 0.264 µM (active)
CC(C(=O)O)c1ccc(-c2ccccc2)c(F)c1 (configuration not stated) | 16.6 µM (active)
CC(C)(C)C(=O)Oc1ccc2c(c1)nc(NC(=O)c1cccc([N+](=O)[O-])c1)n2CCCO | inactive
CN1C[C@H]2c3ccccc3Oc3ccc(Cl)cc3[C@@H]2C1 | inactive
O=c1c(-c2ccc(O)cc2)coc2cc(O)ccc12 | inactive
C[C@H](NC(=O)C(=O)Nc1ccccc1C(C)(C)C)C(=O)N[C@@H](CC(=O)O)C(=O)COc1c(F)c(F)cc(F)c1F | inactive
CCn1cc(C(=O)O)c(=O)c2ccc(C)nc21 | inactive
CN1CCN(CCOc2cc(OC3CCOCC3)c3c(Nc4c(Cl)ccc5c4OCO5)ncnc3c2)CC1 | 18.7 µM (active)
CC1(C)CCC[C@@]2(C)[C@@H]1CC[C@@]1(C)OC(=O)C[C@H]21 | inactive
CNC(=O)c1ccccc1Sc1ccc2c(C=Cc3ccccn3)n[nH]c2c1 | 20.9 µM (active)
NC(=O)c1ccc2nc(-c3ccc(Oc4ccc(Cl)cc4)cc3)[nH]c2c1 | 0.0235 µM (active)
O=C1C[C@@H](c2ccc(O)cc2)Oc2cc(O)cc(O)c21 | inactive
CS(=O)c1ccc(-c2nc(-c3ccc(F)cc3)c(-c3ccncc3)[nH]2)cc1 (configuration not stated) | 5.4 µM (active)
CCC(=O)NC[C@H](Cc1ccc(OCCc2nc(-c3ccccc3)oc2C)cc1)NC(C)=CC(=O)c1ccc(C(F)(F)F)cc1 | inactive
NC[C@@H]1O[C@@H](O[C@H]2[C@@H](O)[C@H](O[C@@H]3[C@@H](O)[C@@H](N)C[C@H](N)[C@H]3O[C@H]3O[C@H](CN)[C@@H](O)[C@@H](O)[C@H]3N)O[C@H]2CO)[C@H](N)[C@@H](O)[C@@H]1O | inactive

Structure (SMILES) | Potency
CCC(CC)[C@H](NC(C)=O)[C@@H]1[C@H](O)[C@@H](C(=O)O)C[C@@H]1N=C(N)N | inactive
O=c1c(O)c(-c2ccc(O)cc2)oc2cc(O)cc(O)c12 | 9.35 µM (active)
CO[C@H]1C(=O)[C@]2(C)[C@@H](OC)C[C@H]3OC[C@@]3(OC(C)=O)[C@H]2[C@H](OC(=O)c2ccccc2)[C@]2(O)C[C@H](OC(=O)[C@H](O)[C@@H](NC(=O)OC(C)(C)C)c3ccccc3)C(C)=C1C2(C)C | inactive
COc1ccc2cccc(CCNC(C)=O)c2c1 | inactive
C[C@@H]1CCN(C(=O)CC#N)C[C@H]1N(C)c1ncnc2[nH]ccc12 | inactive
NC1CCC(Nc2nc(Nc3ccc(C(=O)N4CCCCC4)cc3)c3ncn(-c4cccc(F)c4)c3n2)CC1 (configuration not stated) | inactive
CN(C)Cc1ccc(-c2nc3cccc4c3n2CCNC4=O)cc1 | 18.7 µM (active)
CC(C)C[C@H](CC(=O)O)C(=O)N[C@@H](Cc1c[nH]c2ccccc12)C(=O)N[C@@H](C)c1ccccc1 | inactive
COc1cc(NC(=O)c2ccc(-c3ccc(Cl)cc3)o2)cc(OC)c1 | 2.64 µM (active)
O=c1cc(-c2cccc3c2Sc2ccccc2S3)oc(N2CCOCC2)c1 | 18.7 µM (active)
CO[C@H]1C=CO[C@@]2(C)Oc3c(C)c(O)c4c(O)c(c5c(c4c3C2=O)NC2(CCN(CC(C)C)CC2)N=5)=NC(=O)C(C)=CC=C[C@H](C)[C@H](O)[C@@H](C)[C@@H](O)[C@@H](C)[C@H](OC(C)=O)[C@H]1C | inactive
O=C(O)c1ccccc1C(=O)Nc1ccc(-c2ccccc2)cc1 | inactive
Cc1ccc(C(C)(O)c2nc3ccccc3s2)c(C)c1 (configuration not stated) | inactive
NC(CO)(CO)CCc1ccc(Sc2cccc(OCc3ccccc3)c2)cc1Cl | 20.9 µM (active)
O=C(O)[C@H]1O[C@H](Oc2cc3oc(-c4ccccc4)cc(=O)c3c(O)c2O)[C@H](O)[C@@H](O)[C@H]1O | inactive
